Measurements as given in PubChem BioAssay (NCI).
The panel holds about 83,000 compounds, 20% with a hit somewhere; the sample as a whole holds those more often.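 Cells were grown in 96-well plates and exposed to the test compound at a single concentration for 48 hours; results are reported as percent growth, with values below 10 considered active.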 A number with no mark means an inactive call. Activity calls are given as the source filed them.

Experiments:
Assay in all cases: NCI-60 one-dose screen, 48 h (100 = growth as untreated, 0 = no growth, -100 = all killed)
Conditions in all cases: 10 µM unless noted
HCT-15 colon = test system: HCT-15 colon
HT29 colon = test system: HT29 colon
SNB-75 CNS = test system: SNB-75 CNS
SNB-19 CNS = test system: SNB-19 CNS
U251 CNS = test system: U251 CNS
PC-3 prostate = test system: PC-3 prostate
UACC-62 melanoma = test system: UACC-62 melanoma
LOX IMVI melanoma = test system: LOX IMVI melanoma
SK-MEL-28 melanoma = test system: SK-MEL-28 melanoma
SK-MEL-5 melanoma = test system: SK-MEL-5 melanoma

Row | Compound | growth (HCT-15 colon) | growth (HT29 colon) | growth (SNB-75 CNS) | growth (SNB-19 CNS) | growth (U251 CNS) | growth (PC-3 prostate) | growth (UACC-62 melanoma) | growth (LOX IMVI melanoma) | growth (SK-MEL-28 melanoma) | growth (SK-MEL-5 melanoma)
1 | COc1cc2c(cc1OCCCCN1CCN(C(=S)SCCC(C#N)(c3ccccc3)c3ccccc3)CC1)N=C[C@@H]1CCCN1C2=O | -55.5% (active) | -65.6% (active) | -82.3% (active) | -14.5% (active) | -81.9% (active) | -16.1% (active) | -22.7% (active) | -83.2% (active) | -70.2% (active) | –
2 | C=CC(=O)Nc1ccc(Nc2nccc(-c3ccc(N4CCCC4)c(C#N)c3)n2)cc1 | -36.7% (active) | 2.55% (active) | 15.4% | 41.5% | 5.57% (active) | 23.6% | 52.9% | 69.4% | -46.1% (active) | –
3 | COc1ccc(/C=C2\COc3ccc(O)cc3C2=O)cc1 | 77.5% | 80.1% | 96.8% | 96.7% | 85.5% | 95.2% | – | 74.3% | 102% | –
4 | Cc1c2ccncc2c(C)c2c1c1cc(CO)ccc1n2C | 4.02% (active) | -21.1% (active) | 13.3% | 1.5% (active) | -10.8% (active) | 4.52% (active) | – | -21% (active) | 5.47% (active) | –
5 | CCOC(=O)c1c(C)c2c(n1Cc1ccccc1)CSCC2=O | 11.7% [100 µM] | 7.91% [100 µM] (active) | -13.9% [100 µM] (active) | 13.8% [100 µM] | 17.5% [100 µM] | 7.17% [100 µM] (active) | -35.4% [100 µM] (active) | -24.4% [100 µM] (active) | 27.8% [100 µM] | –
6 | CCCCCCCCCCCCCCCCCCOc1ccccc1CC(=O)NCC[N+]1(C)CCCCC1 | 95.7% | 12.8% | 61.4% | 36.7% | 16.3% | 8.74% (active) | 44.6% | 53.6% | 76.2% | –
7 | O=C1/C(=C/c2ccccn2)NC(=S)N1c1ccccc1Cl | 38.2% | 71.1% | 82% | 58.6% | 34.6% | 52.2% | 66.7% | 12.1% | 74% | –
8 | Cc1ccc(-c2nc(-c3cn(C)c4ncccc34)cs2)cc1 | -18% [100 µM] (active) | -68.1% [100 µM] (active) | -40.2% [100 µM] (active) | -21.1% [100 µM] (active) | -7.83% [100 µM] (active) | -20.6% [100 µM] (active) | -50.3% [100 µM] (active) | -41% [100 µM] (active) | -19.7% [100 µM] (active) | –
9 | O=C(C1=Cc2cc3ccccc3n2Cc2cnnn21)c1ccc(O)cc1 | 37.3% | 27.3% | 31% | 63.2% | 53.5% | 62.4% | – | – | 66.8% | 54.2%
10 | CS(=O)(=O)c1ccc(NC(=O)c2ccccc2)nc1 | 104% | 83.6% | 104% | 95.7% | 102% | 93.6% | 95.4% | 98.6% | 112% | –
11 | Cc1ccc(C2CC(c3nc(-c4ccc(Cl)cc4)oc3C)=NN2C(=O)c2ccncc2)cc1 (stereo unspecified) | 83.7% | 86.9% | 82.1% | 77.2% | 87.7% | 73.2% | – | – | 92.4% | 92.4%
12 | Cc1cc(Nc2ccc(C(=O)N3CCCC3)cc2)nc(NCCCNc2ccnc3cc(Cl)ccc23)n1 | 102% | 68.9% | 91.2% | 84.1% | 53.5% | 93.3% | 86.8% | – | 92.1% | –
13 | Fc1ccc(Cn2cc(CSc3nc4ccccc4o3)nn2)cc1 | 104% | 99.8% | 92.2% | 92.5% | 105% | 98.3% | 84.3% | 107% | 98.9% | –
14 | Fc1ccc2[nH]cc(-c3nc(-c4c[nH]c5ccncc45)cs3)c2c1 | -50% (active) | -62.9% (active) | -31.6% (active) | -48.4% (active) | -81.8% (active) | 7.43% (active) | -75.3% (active) | -92.3% (active) | -92.1% (active) | –
15 | O=C(CSc1nnc(-c2cc(-c3ccccc3)nc3ccccc23)n1-c1ccccc1)Nc1ccc(C(=O)/C=C/c2ccc(Cl)cc2)cc1 | 73.5% | 76.2% | 97.3% | 101% | 93.9% | 81% | 67.9% | 94.3% | 99.8% | –
16 | C[C@@H]1O[C@@H](O[C@@H]2C[C@H](c3ccc4c(c3O)C(=O)C3=C(C4=O)[C@@]4(O)C(=O)C[C@](C)(O)C[C@@]4(O)C=C3)O[C@H](C)[C@H]2O)CC[C@@H]1O[C@H]1C[C@@H](O)[C@H](O)[C@@H](C)O1 | 94.8% | 108% | 90.7% | 100% | 98.7% | 96% | 97.8% | 94.6% | 116% | –
17 | C/C=C(/C)n1cnc2c(Nc3ccccn3)nc(Cl)nc21 | 103% | 98.1% | 87.9% | 107% | 99.8% | 95.3% | 95.8% | 95.3% | 105% | –
18 | CN(C)CCN1C(=O)c2cccc3c(/C=C/CN4C(=O)c5cccc6cccc(c56)C4=O)ccc(c23)C1=O | -75.6% (active) | 94% | 90.6% | 18.7% | 90.8% | 71.7% | – | 30.3% | -56.5% (active) | 82.2%
19 | CSc1nc(C)c([N+](=O)[O-])c(N)n1 | 107% | 85.4% | 98.7% | 96.9% | 87.9% | 85.3% | 98% | 96.7% | 120% | –
20 | NC(N)=NS(=O)(=O)c1ccc(NC2=C(I)C(=O)c3ncccc3C2=O)cc1 | 103% | 106% | 67.9% | 98.7% | 110% | 92.1% | 94.2% | 95% | 135% | –
21 | O=C1C(Nc2ccccn2)=C(I)C(=O)c2ncccc21 | -60% (active) | -14.5% (active) | -94.3% (active) | 0% (active) | -82.4% (active) | 6.61% (active) | -68% (active) | -72.7% (active) | -36.7% (active) | –
22 | C=C(CNCCO)[C@@H]1CC[C@]2(CO)CC[C@]3(C)[C@H](CC[C@@H]4[C@@]5(C)CCC(N)C(C)(C)[C@@H]5CC[C@]43C)[C@@H]12 (stereo partly specified) | 77% | -22.4% (active) | 43.5% | 53.9% | -78.5% (active) | 61.9% | 9.7% (active) | – | -76.3% (active) | –
23 | CCOc1ccc(-n2nc(C(=O)NCc3ccccc3OC)nc2-c2cc(OC)c(OC)c(OC)c2)cc1 | 29% | 40.6% | 30% | 45.2% | 42.5% | 24.6% | 37% | 36.3% | 36.6% | –
24 | Clc1c(Cl)[n+](Cc2ccc3ccccc3c2)cn1Cc1ccc2ccccc2c1 | 75.1% | -69.4% (active) | 10.3% | 26.8% | -82.6% (active) | 3.79% (active) | -42.8% (active) | -21.4% (active) | 16.1% | –
25 | COc1cc(OC)c2sc(-c3ccc(-n4cncc4-c4cc(OC)c(OC)c(OC)c4)cc3)nc2c1 | 41.3% | 44.5% | 82.9% | 49.7% | 43.1% | 34.4% | 43.8% | 57.7% | 73% | –
26 | CN1CCN(CCCOc2cccc3nc(Nc4ccc(F)c(F)c4)ccc23)CC1 | -79.9% (active) | -69.5% (active) | -5.9% (active) | -17.4% (active) | -70.3% (active) | -43.6% (active) | -75.4% (active) | -87.7% (active) | -82.3% (active) | –
27 | COc1cccc(CCNc2ncnc3c2ncn3Cc2nnc3c4ccccc4c(Cl)nn23)c1 | 45.2% | 81.7% | 50.5% | 74.4% | 50.7% | 59.5% | 32.9% | 8.78% (active) | 71.6% | –
28 | CC(=O)c1sc2sc(C(C)=O)c(C)c2c1C | 105% | 79.4% | 90.6% | 105% | 93.9% | 77.7% | 75% | 95.6% | 100% | –
